# From the supplement of paper PMC9177965
# Tested on: HT29 sg-Ctrl (RNF43 wildtype)
# Experiment: cell viability activity relative to DMSO (negative = inhibition); higher = more viable cells (less growth inhibition)
# Details: 5 µM; 96 h
# Method: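 Broad Repurposing Library primary screen at a single dose of 5 uM. HT29 sg-Ctrl and HT29 RNF43 G659fs CRISPR-edited isogenic cells were seeded at 2500 cells/well in 384-well plates in duplicate and treated for 96 h. Viability was read by CellTiter-Glo and reported as % activity relative to DMSO, with MG132 as the positive control (negative = growth inhibition).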
row,Structure (SMILES),cell viability activity [%]
1,Cn1cnc2c(F)c(Nc3ccc(Br)cc3Cl)c(C(=O)NOCCO)cc21,-70.6
2,Nc1ccccc1NC(=O)c1ccc(CNc2nccc(-c3cccnc3)n2)cc1,-77
3,NC1(Cc2ccc(Cl)cc2)CCN(c2ncnc3[nH]ccc23)CC1,-20.8
4,CC[C@@H](C(=O)[C@@H](C)[C@@H](O)[C@H](C)CCc1ccc(C)c(O)c1C(=O)O)[C@H]1O[C@](CC)([C@H]2CC[C@](O)(CC)[C@H](C)O2)C[C@@H]1C,-42.9
5,NC(=O)Nc1cc(-c2cccc(F)c2)sc1C(=O)N[C@H]1CCCNC1,-32.6
6,COc1cccc2cc(-c3nc([C@H]4CC[C@H](C(=O)O)CC4)n4ncnc(N)c34)[nH]c12,-27.5
7,CC[C@H](CO)Nc1nc(NCc2ccc(-c3ccccn3)cc2)c2ncn(C(C)C)c2n1,-92.1
8,C1=N/C2=N/c3ccc(OCCN4CCCC4)c(c3)COC/C=C/COCc3cccc(c3)C(=C1)N2,-31.8
9,C[C@]12CC[C@@H]3c4ccc(O)cc4C[C@@H](CCCCCCCCC[S+]([O-])CCCC(F)(F)C(F)(F)F)[C@H]3[C@@H]1CC[C@@H]2O (some centres not stated),-38.5
10,O=c1[nH]cc(F)c(=O)[nH]1,-14.8
11,CC(C)C[C@H](NC(=O)[C@@H](NC(=O)c1cccc(-c2ccccc2)n1)[C@@H](C)O)B(O)O,-95.4
12,CN[C@H](C(=O)N[C@H](C(=O)N(C)[C@H](/C=C(\C)C(=O)O)C(C)C)C(C)(C)C)C(C)(C)c1ccccc1,-33.2
13,COc1ccc(F)c(F)c1C(=O)c1cnc(NC2CCN(S(C)(=O)=O)CC2)nc1N,-65.9
14,CCN(CC)C(=S)SSC(=S)N(CC)CC,-43.6
15,CC1(COc2ccc3c(c2)ncn3-c2ccc3cccc(N4CCC(N)CC4)c3n2)COC1,-98
16,CC(C)NC[C@@H](C(=O)N1CCN(c2ncnc3c2[C@H](C)C[C@H]3O)CC1)c1ccc(Cl)cc1,-35.4
17,Nc1cc(C(F)(F)F)c(-c2cc(N3CCOCC3)nc(N3CCOCC3)n2)cn1,-60.1
18,Cc1nc2ccccc2n1Cc1ccc(Cl)cc1,-39.4
19,CO[C@@H](C)Cn1c(=O)n(C)c2cnc3ccc(-c4cncc(C(C)(C)O)c4)cc3c21,-78.6

row,Structure (SMILES),cell viability activity [%]
1,CCCCCCCCCCC(CO)CCCCCCCC (configuration not stated),-76.7
2,CCn1cc(-c2ccnc3[nH]c(-c4cccc(CN(C)C)c4)cc23)c(-c2ccc(NC(=O)N(C)C)cc2)n1,-63.8
3,COC(=O)Nc1ccc(-c2nc(N3CCOCC3)c3cnn(C4CCN(Cc5cccnc5)CC4)c3n2)cc1,-48.1
4,CNCCn1c(=O)c2cc(OC)c(OC)cc2c2cnc3cc4c(cc3c21)OCO4,-86.6
5,Cc1c(-c2ccc(O)cc2)n(Cc2ccc(OCCN3CCCCCC3)cc2)c2ccc(O)cc12,-93.1
6,O=P(O)(O)C(O)(Cn1ccnc1)P(=O)(O)O,-25.6
7,CC(=O)c1cnc2ccc(-c3cc(Cl)c(O)c(Cl)c3)nc2c1N[C@H]1CC[C@H](CN(C)C)CC1,-91.1
8,C=CCCCCCCCCC(=O)O,-72
9,O=C(Nc1cc(C(F)(F)F)cc(C(F)(F)F)c1)c1cc(Cl)ccc1O,-90.9
10,Cc1ccccc1CN1C(=O)C2=C(CCN(Cc3ccccc3)C2)N2CCN=C12,-76.7
11,Nc1ccc(-c2cccc3c(=O)cc(N4CCOCC4)oc23)cc1,-76.6
12,C[C@H]1O[C@@H](O[C@H]2[C@@H](O)C[C@H](O[C@H]3[C@@H](O)C[C@H](O[C@H]4CC[C@@]5(C)[C@H](CC[C@@H]6[C@@H]5CC[C@]5(C)[C@@H](C7=CC(=O)OC7)CC[C@]65O)C4)O[C@@H]3C)O[C@@H]2C)C[C@H](O)[C@@H]1O,-93.4
13,Cc1cnc(Nc2ccc(N3CCN(C)CC3)cc2)nc1Nc1cccc(S(=O)(=O)NC(C)(C)C)c1,-89.4
14,CCCSc1ccc2[nH]c(NC(=O)OC)nc2c1,-76.8
15,N#Cc1ccc(Cn2cncc2CN2CCN(c3cccc(Cl)c3)C(=O)C2)cc1,-43.4
16,Cc1[nH]nc2ccc(-c3cncc(OC[C@@H](N)Cc4ccccc4)c3)cc12,-90.7
17,FC(F)(F)Oc1ccc2nc(-c3ccc(OCCOCCOc4ccc(-c5nc6ccc(OC(F)(F)F)cc6[nH]5)nc4)cn3)[nH]c2c1,-16
18,O=C1NCN(c2ccccc2)C12CCN(CCCC(c1ccc(F)cc1)c1ccc(F)cc1)CC2,-69.5
